Source: PubChem
CHRM1 agonist: human M1 muscarinic receptor agonism. actives 0.33% (n = 360,000). CHO-K1 hM1, Fluo-8 calcium fluorescence, agonist mode; 0% DMSO, 100% acetylcholine EC100. AID 588814. activation, % at 3 µM. P11229;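 active = activation above the run's mean compound activation plus 3 SD, cut at about 16% in these data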;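 note: peak over basal fluorescence ratio within a 140 s kinetic read after compound addition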
Target sequence (P11229 whole entry, looked up): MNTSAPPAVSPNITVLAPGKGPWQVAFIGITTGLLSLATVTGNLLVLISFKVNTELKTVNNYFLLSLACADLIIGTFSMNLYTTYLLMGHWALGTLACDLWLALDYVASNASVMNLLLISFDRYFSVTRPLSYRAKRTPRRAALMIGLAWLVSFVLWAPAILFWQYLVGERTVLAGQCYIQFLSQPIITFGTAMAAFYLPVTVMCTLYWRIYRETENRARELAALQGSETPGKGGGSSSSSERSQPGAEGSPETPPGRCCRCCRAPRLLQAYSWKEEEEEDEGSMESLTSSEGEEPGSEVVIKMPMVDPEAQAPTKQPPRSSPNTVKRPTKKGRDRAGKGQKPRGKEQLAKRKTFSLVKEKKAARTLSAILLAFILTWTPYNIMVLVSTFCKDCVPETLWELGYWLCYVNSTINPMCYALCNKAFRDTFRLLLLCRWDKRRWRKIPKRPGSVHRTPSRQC
M1 antag: antagonists of human M1 muscarinic receptor | P11229 | CHO-K1 hM1, Fluo-8 calcium fluorescence, ACh EC80 antagonist | inhibition, % at 3 µM | actives 1.3% (n = 360,000) | AID 588852;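 active = percent inhibition above its own plate's cutoff, namely the mean of that plate's compound wells plus 3 SD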;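 note: peak over basal fluorescence ratio during 140 s after agonist addition; 0% = ACh EC80 plus DMSO and 100% = DMSO alone without agonist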
CHO-K1 Ca antag: nonselective inhibitor or artifact in parental CHO-K1 cells; ATP-induced calcium, Fluo-8 fluorescence; inhibition, % at 3 µM; actives 0.6% (n = 360,000);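 active = inhibition above a per-plate cutoff, the plate's mean sample inhibition plus 3 SD, cut at about 24% in these data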;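 note: 0% = DMSO plus EC80 ATP and 100% = DMSO alone without ATP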
M1 ag parental: nonselective activator or artifact in parental CHO-K1 cells; AID 602248; actives 0.48% (n = 360,000); activation, % at 3 µM; Fluo-8 calcium fluorescence; scaled to maximal ATP response, vehicle zero; in the data active = activation above about 15%;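 note: untransfected CHO-K1 host cells lacking M1 receptor as counterscreen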
CHRM1 PAM: positive allosteric modulators of human M1 muscarinic receptor; P11229; CHO-K1 hM1, Fluo-8 calcium fluorescence, ACh EC20; 0% = ACh EC20, 100% = maximal ACh; activation, % at 3 µM; actives 0.088% (n = 360,000); in the data active = activation above about 19%, passing the limit was not always enough
CHO-K1 Ca PAM: M1 PAM counterscreen hit in parental CHO-K1 cells. ATP EC20, Fluo-8 calcium fluorescence; 0% at ATP EC20, 100% at ATP max. activation, % at 3 µM. actives 0.02% (n = 360,000). AID 602247;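 active = activation above the run cutoff, the mean activation of all test compounds plus 3 SD, cut at about 40% in these data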;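 note: peak over basal fluorescence ratio in a 140 s read after ATP addition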
* marks the source's active call; other numbers are inactive results; nt = no result given; ! = not active in a repeat. The list is not random: actives were taken first. Their share in the collection is about 2.3%.

SMILES	CHRM1 agonist	M1 antag	CHO-K1 Ca antag	M1 ag parental	CHRM1 PAM	CHO-K1 Ca PAM
Cc1ccc(NC(=O)CSCC(=O)Nc2cccc(S(=O)(=O)N3CCCCCC3)c2)cc1	-1.1	14.2	0.0	1.3	-7.5	-18.2
COc1ccc(NC(=O)C(c2cc3c(cc2[N+](=O)[O-])OCO3)N(C)Cc2ccccc2)cc1 (stereo unspecified)	-1.2	2.5	-2.8	21.9*	1.0	28.7
O=C(CSc1nnc(CNc2ccc(F)cc2)o1)N1c2ccccc2Sc2ccccc21	-7.8	16.3	-6.7	0.9	-13.9	10.3
CN(C)CCNC(=O)/C=N/O	26.3*	1.4	0.4	-0.1	-9.2	-0.9
COc1ccc2c(c1OC)C(=O)OC2	8.6	1.0	7.7	0.2	8.8	-14.6
Cn1c(=O)[nH]c(=O)c2c1nc(CN1CCN(c3cccc(Cl)c3)CC1)n2CCc1ccccc1	1.3	-16.8	-21.6	0.0	14.2	18.5
Cc1cc(C)c(-c2csc(NC(=O)c3cc([N+](=O)[O-])ccc3N3CCOCC3)n2)c(C)c1	-9.7	59.1*	-2.5	-0.2	-30.2	18.5
COc1ccc(NC(=O)Nc2ccc([N+](=O)[O-])cc2)cn1	7.9	22.9	18.2	16.2*	-5.2	-15.3
COc1ccc(-c2cc(C)no2)cc1S(=O)(=O)NCC1CCN(Cc2cc(C)ccc2C)CC1	-4.5	51.1*	-16.8	2.7	-24.7	5.6
CCCCNc1c(-c2ccc(SC(C)CC)c(OC)c2)nc2ccc(C)cn12 (stereo unspecified)	-7.1	43.9*	8.8	2.2	-21.9	0.3
CC(=O)N1CCc2cc(S(=O)(=O)N3CCc4ccccc43)ccc21	0.7	59.7*	9.3	15.2*	-23.5	0.8
CC(C)Cn1c(N)c(C(=O)COC(=O)c2cc(S(=O)(=O)N3CCOCC3)ccc2Br)c(=O)n(C)c1=O	-2.6	8.0	6.0	6.9	0.8	10.3
COc1cc(NC(=O)c2ncn[nH]2)cc(OC)c1OC	0.5	1.6	22.2	-0.5	-10.6	-0.4
CC(=O)c1c(N2CCN(C)CC2)nc(=S)n(Cc2ccccc2)c1C	-10.1	-11.3	-5.8	0.8	0.1	19.0
O=C(NC(N1CCOCC1)C(Cl)(Cl)Cl)c1ccc(F)cc1 (stereo unspecified)	-8.0	-1.9	1.9	18.2*	6.1	0.1
CCN(CC)S(=O)(=O)c1cccc(NC2=NCCCCC2)c1	-6.8	26.8*	-2.4	0.6	-5.0	3.9
CSc1ccccc1-c1ccc2nccn2c1	-8.8	34.9*	19.3	0.6	-25.1	-4.4
O=C(NCCCN1CCC(Cc2ccccc2)CC1)c1ccc(CS(=O)c2ccccc2Cl)o1 (stereo unspecified)	-7.0	49.7*	7.5	2.3	-24.2	-11.1
Cc1ccc(C(=O)NCCNc2ncc(C(F)(F)F)cc2Cl)cc1[N+](=O)[O-]	-11.5	46.0*	-3.1	1.5	-32.4	-1.9
CC1CCC(C(C)C)C(OC(=O)Cn2c(-c3ccccc3)[n+](C)c3ccccc32)C1 (stereo unspecified)	-6.6	42.6*!	11.6	5.8	-16.9	13.8
Nc1ccc(C(=O)OCc2nc3ccccc3s2)cc1	-4.6	-5.5	-11.8	0.8	6.3	-2.6
Cc1nc(N2CCN(C(=O)c3ccc(Cl)cc3)CC2)c(C#N)c2c1COC(C)(C)C2	-4.8	-8.7	-1.0	4.7	-2.8	14.0
C/C(=N\NC(=O)c1c(Cl)c(C)nn1C)c1ccc(NC(=O)c2ccncc2)cc1	-5.6	-2.2	9.5	0.5	2.8	7.0
O=c1[nH]c2ccc(N/C(=N/S(=O)(=O)c3ccccc3)c3ccccc3)cc2[nH]1	-5.1	-12.1	27.3*	-0.1	7.2	-12.9
O=C(NCC1CCCO1)c1cc2c([nH]c3ccccc32)c(-c2cccc(Cl)c2)n1 (stereo unspecified)	-2.3	35.3*	13.6	4.9	-23.6	-18.8
SMILES	CHRM1 agonist	M1 antag	CHO-K1 Ca antag	M1 ag parental	CHRM1 PAM	CHO-K1 Ca PAM
CCn1ccnc1CN(C)Cc1c(C(=O)N2C[C@@H](C)O[C@@H](C)C2)nc2ccc(Cl)cn12	-5.1	-7.9	-5.8	0.8	4.1	-1.7
O=C(Nc1nc2c(s1)CN(Cc1ccccc1)CC2)C1CCC1	-7.6	45.6*	-12.1	-0.1	-10.2	5.9
CCCN(C)C1CN(Cc2cn(Cc3cccc(C(F)(F)F)c3)nn2)S(=O)(=O)C1 (stereo unspecified)	nt	nt	2.0	0.2	nt	-6.9
CC(C)(C)c1ccc(-n2ncc3c2CCCC3NC(=O)c2ccco2)cc1 (stereo unspecified)	-1.1	-3.5	-17.5	3.9	-4.4	9.1
CCO/C(C)=N/Oc1cc(OC)cc(OC)c1	-7.9	-0.9	21.7	-0.6	0.3	-7.7
O=C1CC(c2ccc(F)cc2)CC(O)=C1C=NCCN1CCNCC1 (stereo unspecified)	-5.5	3.8	12.8	0.0	-10.3	-5.0
O=C(COc1ccc(Br)cc1)N(Cc1nnc(-c2ccccc2Cl)o1)C1CC1	-4.8	37.4*	-5.8	4.7	-23.3	7.4
CCN1CCc2c(sc(NC(=O)Nc3ccc(Cl)c(Cl)c3)c2C(N)=O)C1	113.5*	63.3*	59.2*	94.7*	-19.4	-9.7
COc1ccc(NC(=S)N2CCN(C(c3ccccc3)c3ccccc3)CC2)cc1OC	-8.2	37.9*	5.3	0.1	-25.4	1.9
Cc1nnc(SCC(=O)Nc2cccc(S(=O)(=O)N3CCCC3)c2)n1C1CC1	-7.9	7.6	19.5	-0.1	-6.6	-13.7
O=C(CCc1ccccn1)N1CCCC(Nc2cccc(F)c2)C1 (stereo unspecified)	27.1*	-0.6	-1.8	0.8	8.1	11.8
CCCN1C2CCCC1CC(NC(=O)c1ccccc1F)C2 (stereo unspecified)	-5.1	9.6	16.8	0.0	-7.0	-8.0
COc1ccc(S(=O)(=O)N2CCCCC2)cc1	-3.7	-1.2	27.0*	0.0	9.8	-5.2
O=C(C1CCN(c2nnc(-n3cccc3)s2)CC1)N1CCCCC1	-5.2	21.4	-14.7	0.8	-12.0	13.3
COc1ccc(Nc2nc(N)nc(CN3CCC(Cc4ccccc4)CC3)n2)cc1	-11.8	33.1*	-7.6	0.8	-26.6	14.3
COc1ccc(NC(=S)N(CCCN2CCCC2)Cc2ccco2)cc1	-7.7	36.1*	-9.8	0.1	-19.9	17.9
CC(C)(CC(=O)O)CC(=O)Nc1ccc(Cl)c(Cl)c1	-1.5	-8.2	3.5	-0.2	-2.7	-11.1
CCOC(=O)c1sc(NC(=O)Nc2ccccc2Cl)cc1C	-1.2	17.8	22.0	12.1	-12.7	-1.4
NC(=O)c1nsc(C(=O)N(c2ccccc2)C(C(=O)NCc2ccc(F)cc2)c2ccc(O)cc2)c1N (stereo unspecified)	-0.6	26.9*	9.7	10.1	-9.2	-2.3
